Measured values from PubChem BioAssay (NCATS).
Results filed as inconclusive are left out. Values without a mark were called inactive. Active and inactive are the calls of the source. The call rests on the fitted dose curve; in most records, active means well fitted cell-killing curve with a large enough effect; inconclusive means small, poorly fitted or top-dose-only effect; inactive means no such curve, though single readings can be large or run the other way.
Potency means the concentration at half of the fitted maximal effect.

Experiment: Quantitative High-Throughput drug screen in 47 multiple myeloma cell lines against the NCATS MIPE library collection: JIM3_ECACC cell viability assay (AID 1918963; further: nearly all actives have a fitted effect of over 35% in size)
Settings: JIM3 myeloma viability, CellTiter-Glo ATP, 48 h; series mostly up to 45.8 µM; viability, percent of control: at the top concentration
Text: PI: Beverly A. Mock Ph.D.
Laboratory of Cancer Biology and Genetics,
Center for Cancer Research, National Cancer Institute,
National Institute of Health, Bethesda, Maryland
Drug resistance and disease progression are common in multiple myeloma (MM) patients, underscoring the need for new therapeutic combinations. […] We hypothesized that effective combinations would reduce MYC expression and enhance p16 activity. […] These preclinical data identify potentially useful drug combinations for evaluation in drug-resistant MM and reveal potential mechanisms of combined drug sensitivity.
Described herein is the primary MIPE qHTS used to cherrypick compounds. Validated compounds were then further tested for potential synergistic activiy.
[1] Peat TJ, Gaikwad SM, Dubois W, Gyabaah-Kessie N, Zhang S, Gorjifard S, Phyo Z, Andres M, Hughitt VK, Simpson RM, Miller MA, Girvin AT, Taylor A, Williams D, D'Antonio N, Zhang Y, Rajagopalan A, Flietner E, Wilson K, Zhang X, Shinn P, Klumpp-Thomas C, McKnight C, Itkin Z, Chen L, Kazandijian D, Zhang J, Michalowski AM, Simmons JK, Keats J, Thomas CJ, Mock BA. Drug combinations identified by high-throughput screening promote cell cycle transition and upregulate Smad pathways in myeloma. Cancer Lett. 2023 Aug 1;568:216284. doi: 10.1016/j.canlet.2023.216284. Epub 2023 Jun 24. PMID: 37356470; PMCID: PMC10408729.
SEQUENCE No. (e.g., 1, 2, 3, etc.); […] (e.g., Cells, Incubation, Reagent, etc.); VALUE and DESCRIPTION.
1; Cells; 5 uL; white, solid bottom 1536-well Greiner assay plate.
2; Compounds; 23 nL; Kalypsis pin tool (Wako USA) equipped with a 1536-well pin head to transfer to the assay plates.
3; Incubation; 48 hours; 37C incubation.
4; Reagent;5uL; CellTiter Glo (Promega).
5; Detector; 425V; Luminescence; Viewlux PerkinElmer.
NOTES (numbers refer to Sequence numbers above)
1. The cell-based screening methods employed in this study were like those previously published. Briefly, the corresponding myeloma cell lines were screened in 1,536-well plates with 500 cells, 5-uL per well for inhibition of cell viability (assessed by measuring ATP levels with CellTiterGlo).
2. NCATS MIPE 4.0 library of approved and investigational drugs were added using the Kalypsis pin tool. Wells treated with DMSO only for 100% viability and media only wells for 0% viability were used as controls.
3. The assay plates were covered and incubated for 48 hours in a 37C, 5% CO2 incubator with controlled humidity.
4. After 48 hours, CellTilter-GloTM luminescent substrate mix (Promega) reagent was added to the assay plate and plates we incubated for 5 min at room temperature.
5. Signal was measured as median relative luminescence units on a ViewLux (PerkinElmer) multiplate reader.
[1] Heske CM, Davis MI, Baumgart JT, Wilson K, Gormally MV, Chen L, Zhang X, Ceribelli M, Duveau DY, Guha R, Ferrer M, Arnaldez FI, Ji J, Tran HL, Zhang Y, Mendoza A, Helman LJ, Thomas CJ. Matrix Screen Identifies Synergistic Combination of PARP Inhibitors and Nicotinamide Phosphoribosyltransferase (NAMPT) Inhibitors in Ewing Sarcoma. Clin Cancer Res. 2017 Dec 1;23(23):7301-7311. doi: 10.1158/1078-0432.CCR-17-1121. Epub 2017 Sep 12. PMID: 28899971; PMCID: PMC6636827.
For CC(C)C[C@H](CN)CC(=O)O, the “viability, percent of control” value was 118%.
For CC(C)c1cccc(C(C)C)c1O, the “viability, percent of control” value was 131%.
For CCC1(c2ccc(N)cc2)CCC(=O)NC1=O (configuration not stated), the “viability, percent of control” value was 104%.
For C[C@]12CC[C@H]3[C@@H](CC[C@@]45O[C@H]4C(O)=C(C#N)C[C@]35C)[C@H]1CC[C@H]2O, the “viability, percent of control” value was 125%.
For CN1C(=O)COc2c(C(=O)NC3CN4CCC3CC4)cc(Cl)cc21 (configuration not stated), the “viability, percent of control” value was 126%.
In the case of CC(NC(C)(C)C)C(=O)c1cccc(Cl)c1 (configuration not stated), the “viability, percent of control” value is reported as 117%.
With CN1C(=O)CCS(=O)(=O)C1c1ccc(Cl)cc1 (configuration not stated) the “viability, percent of control” value was 98.2%.
In the case of COc1cc(OC)c(OC)cc1C=O, the “viability, percent of control” value is reported as 116%.
In the case of C[C@]12CCC(=O)C=C1CC[C@@H]1[C@H]3CC[C@](C)(O)[C@@]3(C)CC[C@@H]12, the “viability, percent of control” value is reported as 107% [at 92.2 µM].
For O=C(O)CCCc1ccc(N(CCCl)CCCl)cc1, the “viability, percent of control” value was 94.8%.
In the case of C[C@](O)(CS(=O)(=O)c1ccc(F)cc1)C(=O)Nc1ccc(C#N)c(C(F)(F)F)c1, the Potency is reported as 2350 nM (active).
In the case of C[C@]12CC[C@@H]3c4ccc(OC(=O)N(CCCl)CCCl)cc4CC[C@H]3[C@@H]1CC[C@@H]2OP(=O)(O)O, the “viability, percent of control” value is reported as 121%.
